Screening results as filed in PubChem BioAssay.
An excerpt weighted towards active compounds, which were near 13% of everything screened.
HCV inh = HCV inhibition | Huh7.5.1 HCVcc-Cre infection, luciferase reporter, 44 h | Potency, µM (highest dose often 41.8 µM), inactives show at the top dose activity change, negative = inhibition, hits mostly inhibitors | hit rate 3.4% among 340,000 | AID 651820; further: potency means the concentration at half of the fitted maximal effect
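Reporter virus HCVcc-Cre (~0.5 moi) infects cells exposed to compound; seeding density 1,000 cells/well with 4 h settling beforehand. Luminescence, 15 sec read, taken 44 h post-infection following a 15 min RT substrate incubation.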
HCMV antiviral = inhibitors of human cytomegalovirus; HFF cells, HCMV-luciferase reporter, 72 h; hits give low values; activity change, negative = inhibition, % at 57.5 µM; AID 1259415; hit rate 4.5% among 410,000; in the data active means activity change below about -60%; inconclusive means no clear call, values can overlap the other calls; inactive means above about -39%
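HFF cells seeded 16 h at 37C, treated with compounds, infected with luciferase-reporter HCMV at MOI 1 PFU/cell; luciferase read at 72 h post infection, normalized to buffer-only and Salinomycin controls.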
Pf growth 96h = inhibits malaria parasite growth, 96 h. P. falciparum luciferase reporter growth, 96 h. Potency, µM (series often up to 28.7 µM), for the others: top-dose activity change, negative = inhibition, hits mostly inhibitors. hit rate 6.9% among 320,000; further: potency means the concentration at half of the fitted maximal effect
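Parasite growth measured via integrated firefly luciferase reporter in P. falciparum. Infected erythrocytes at 2% hematocrit, 0.05% parasitemia final were treated 96 hours at 37 C under 5% CO2, and luminescence was read.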
Pf growth 48h = inhibits P. falciparum growth in the first generation, 48 h; P. falciparum luciferase growth in erythrocytes, 48 h; Potency, µM (top dose mostly 28.7 µM), without a hit: top-dose activity change, negative = inhibition, most hits filed as inhibitors; hit rate 5.9% among 310,000; further: potency means the concentration at half of the fitted maximal effect
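Cell-based growth assay: transgenic P. falciparum expressing firefly luciferase, cultured in red cells within RPMI 1640 containing 0.5% w/v Albumax, 24 mM bicarbonate and gentamycin. A drop in luciferase activity indicates inhibition.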
An asterisk follows results filed as active; i = inactive; ? = inconclusive; nt = no result shown; [ ] = another dose, or the depositor's remark. Unless noted, the call rests on the fitted dose curve; in most records, active means well fitted inhibition curve with a large enough effect; inconclusive means small, poorly fitted or top-dose-only effect, or another doubt; inactive means no such curve, though single readings can be large or run the other way. On the % scale 0 is the no-effect control and ±100 the full control effect.

SMILES	HCV inh	HCMV antiviral	Pf growth 96h	Pf growth 48h
O=C(Nc1cccc(S(=O)(=O)NC2=NCCCCC2)c1)c1cc(-c2ccccc2Cl)nc2ccccc12	?	-64*	?	?
Cc1ccn(CC(=O)N2CCCC(Nc3ccc(F)c(F)c3)C2)n1 (stereo not drawn)	24%	2	2%	?
COc1cccc(Cc2nc3ccccc3nc2SCC(=O)N2CCCc3ccccc32)c1	nt	18	nt	nt
COc1cn(CC(=O)Nc2ccc(C)cc2)c(CN2CCCCC2)cc1=O	nt	-29	nt	nt
COc1ccc(-n2ncc(S(=O)(=O)c3ccccc3)c2-c2ccc(Cl)cc2)cc1	10µM*	?	?	12µM*
COc1ccc(OC)c(NC(=O)CCC(=O)N(Cc2ccc(OC)c(OC)c2)c2nccs2)c1	-21%	18	4%	-6%
CSc1nnc(NC(=O)c2cc(=O)c3cc(C)c(C)cc3o2)s1	nt	1	nt	nt
Cc1ccc(NC(=O)Cc2c[nH]c3ccccc23)cc1S(=O)(=O)N1CCCCCC1	-15%	30	12µM*	13µM*
CCCn1c(=NC(=O)CS(=O)(=O)c2ccccc2)sc2cc(S(C)(=O)=O)ccc21	9%	?	?	?
Cc1cc(C)cc(NC(=O)c2cn3c4c(ccc(Cl)c4c2=O)OC(C)C3)c1 (stereo not drawn)	nt	20	nt	nt
COc1ccc(Cn2c(=O)[nH]c3cc(C(=O)N4CCN(Cc5ccccc5)CC4)ccc3c2=O)cc1	?	-63*	-2%	?
CN1C[C@@H]2C(c3ccccc3)C3(c4ccc(C#N)cc4)CC2(C3)[C@H]1c1ccccc1 (stereo partly drawn)	19%[8.37 µM]	-18	10µM*	10µM*
COc1ccc(C(=O)C(C)Oc2cccc(NC(=O)c3cccc([N+](=O)[O-])c3)c2)cc1 (stereo not drawn)	11µM*	-34	?	56%
CC(Sc1nc(NC(C)(C)C)nc(N(C)C)n1)C(=O)Nc1ccccc1 (stereo not drawn)	-21%	-61*	?	?
O=C1/C(=C/c2ccccc2)SC(=S)N1CC(=O)N1CCCCC1c1cccnc1 (stereo not drawn)	?	-90*	?	?
CC(C)CC(=O)Nc1ccc(-c2cn3ccsc3n2)cc1	?	139	13µM*	74%
COc1ccccc1CNC(=O)c1c2c(nc3ccccc13)C(=O)N(C1CCCCC1)C2	nt	30	nt	nt
CCCCCCOC(=O)/C=C/c1c(C)[nH]c(=O)[nH]c1=O	9%	34	66%	9.3µM*
CCC(=O)N1CCc2cc(Br)cc(S(=O)(=O)N3CCCC(C(=O)Nc4ccc(C)c(F)c4)C3)c21 (stereo not drawn)	nt	-30	nt	nt
Cc1cc(C)c(S(=O)(=O)NCCc2sc(-c3cccnc3)nc2C)c(C)c1	nt	-23	nt	nt
CCN(CC(=O)Nc1ccc(NC(C)=O)cc1)C(=O)c1ccc(COc2ccc(C(C)(C)C)cc2)cc1	?	-62*	nt	nt
O=C(CSc1ncnc2c1cnn2-c1ccccc1Cl)N1CCN(C(=O)c2ccco2)CC1	-25%	24	7.4µM*	-19%
Cc1cc(N2CCC(C(N)=O)CC2)nc(-c2ccccc2)n1	?	33	0.74µM*	nt
Cc1cc(C)c(NC(=O)COC(=O)c2cc([N+](=O)[O-])ccc2N2CCOCC2)c(C)c1	1%	3	21%	5%
COc1cc2cc(CNc3ccccc3)c(=O)n(CC(=O)Nc3cc(C)cc(C)c3)c2cc1OC	nt	45	nt	nt
SMILES	HCV inh	HCMV antiviral	Pf growth 96h	Pf growth 48h
COc1ccc(OC)c(NC(=O)c2cnc(Nc3ccccc3OC)c3ccccc23)c1	?	-39	17%	10µM*
O=C(NC(=S)Nc1ccc(F)c(Cl)c1)C1CC1	-10%	3	-6%	-37%
COc1ccc2nc(-c3ccccc3)cc(C(=O)OCC(=O)N3CC(C)OC(C)C3)c2c1 (stereo not drawn)	?	0	?	12µM*
CCc1ccc(S(=O)(=O)c2nnn3c2nc(N2CCOCC2)c2sccc23)cc1	nt	13	nt	nt
CCOC(=O)c1c(C)n(CC(O)CN(CC)CC)c2cc(Br)c(OC)cc12 (stereo not drawn)	?	23	15µM*	?
CCc1ccc(NC(=O)CSc2nc(=O)n(CCCN3CCOCC3)c3c2CCCC3)cc1	-2%	-9	?	9.3µM*
O=C(NO)c1ccc(C(=O)N(C2CCCCC2)C2CCCCC2)cc1	?	-4	6%	3.3µM*
O=C(C[n+]1ccccc1)N1c2ccccc2Sc2ccccc21	?	-75*	4%	?
CCOc1ccc(-n2c(SCc3nc(-c4ccc(OC)cc4)no3)nnc2-c2ccncc2)cc1	nt	-14	nt	nt
COc1ccc(N(Cc2ccccc2)C(=O)c2nc(SC)ncc2Cl)cc1	nt	-21	nt	nt
Cc1cccc(C)c1NC(=O)C(=O)NCCc1c[nH]c2ccccc12	?	-13	?	5.2µM*
COc1ccc(CNC(=O)c2cc3c(s2)-c2c(C)cccc2OC3)cc1	nt	-8	nt	nt
COC(=O)c1sc2nc(C)nc(SCC(=O)Nc3sccc3C(N)=O)c2c1C	11µM*	?	25%	?
NC(=O)c1ccsc1NC(=O)CSc1nnc(Nc2ccccc2)s1	?	-63*	?	?
CC(=O)Nc1ccc(NC(=O)CSc2nc3c([nH]c4ccccc43)c(=O)n2-c2ccccc2F)cc1	?	-25	?	-18%
Cc1nn(-c2ccccc2C(=O)O)c(=O)c2ccccc12	17%	12	0%	3%
CCc1nc2c(OCCC3CCCCC3)cccn2c1N(C)C(=O)CC(C)C	nt	47	nt	nt
COc1ccc(NC(=O)C(Cc2ccccc2)NS(=O)(=O)c2ccc3c(c2)CCC(=O)N3)c(OC)c1 (stereo not drawn)	nt	-102*	nt	nt
CCOc1ncccc1C(=O)Nc1cccc(S(=O)(=O)N2CCCCC2)c1	?	-19	7.4µM*	?
Cc1nc2c(Cl)cc(Cl)cc2[nH]1	?	-65*	85%	18%
Cc1ccccc1C(=O)Nc1ccc2nc(Nc3cccc(C(F)(F)F)c3)cc(C)c2c1	nt	-13	nt	nt
COc1cc2c(cc1NC(=O)C(C)N1CCN(S(=O)(=O)c3ccccc3[N+](=O)[O-])CC1)oc1ccccc12 (stereo not drawn)	?	78	5.9µM*	nt
CC1=Nc2ccccc2/C1=C\c1sc(Nc2ccc(C)cc2)nc1O	?	-89*	6.6µM*	?
COc1cccc(CNC(=O)c2ccc3c(c2)nnn3C2CCCC2)c1	nt	-8	nt	nt
COc1cc(C2C(C#N)=C(C)NC3=C2C(=O)CC(C)(C)C3)cc(OC)c1O (stereo not drawn)	-21%	-61*	28%	-25%
SMILES	HCV inh	HCMV antiviral	Pf growth 96h	Pf growth 48h
COc1ccc(CCNC(=O)C2c3ccccc3C(=O)N2CCC(C)C)cc1OC (stereo not drawn)	15%	26	8.3µM*	-12%
Cn1c(=O)c2c(nc(CN3CCN(c4ccccc4F)CC3)n2Cc2ccccc2F)n(C)c1=O	nt	-1	nt	nt
CCc1cc(C(=O)N2CCc3c([nH]c4ccccc34)C2c2ccc(OC)cc2F)no1 (stereo not drawn)	?	-64*	?	52%
CCc1ccccc1NC(=O)C1CCCN(c2ncnc3onc(C)c23)C1 (stereo not drawn)	nt	-7	nt	nt
O=C(CCN1N=C(c2ccccc2)CCC1=O)NCC1CCCO1 (stereo not drawn)	-6%	?	3.7µM*	13%
COc1ccc(-n2c(CCc3ccccc3)nnc2SCC(=O)NCc2ccccc2)cc1	-1%	-20	10µM*	nt
